# An excerpt weighted towards active compounds, which were near 21% of everything screened.
# Pf growth 48h = Primary qHTS for delayed death inhibitors of the malarial parasite plastid, 48 hour incubation | P. falciparum luciferase growth in erythrocytes, 48 h | Potency, µM (highest dose often 28.7 µM), usual class: inhibitors | 310,000 compounds, 5.9% hits; active = well fitted inhibition curve with a large enough effect; inconclusive = small, poorly fitted or top-dose-only effect, or another doubt; inactive = no such curve, though single readings can be large or run the other way
#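 Growth was read as firefly luciferase luminescence after a 48 h, 37 C, 5% CO2 exposure of compounds to reporter-bearing P. falciparum cultures (0.1% parasitemia, 2% hematocrit final) in Albumax-supplemented RPMI 1640.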
# NS1 function inh = qHTS Assay for Inhibitors of Influenza NS1 Protein Function. Potency, µM (series often up to 46.1 µM). AID 2326, 2010. 270,000 compounds, 0.4% hits; also: actives are rising curves; nearly all actives have a fitted effect of over 50% in size
#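 Growth recovery, yeast-based: influenza A NS1 expressed in S. cerevisiae causes slow growth, and suppressors are detected by OD600. The parent strain without NS1 is used as positive control.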
# Pf growth 96h = Primary qHTS for delayed death inhibitors of the malarial parasite plastid, 96 hour incubation; P. falciparum luciferase reporter growth, 96 h; Potency, µM (doses to about 28.7 µM), actives largely listed as inhibitors; 320,000 compounds, 6.9% hits; active = well fitted inhibition curve with a large enough effect; inconclusive = small, poorly fitted or top-dose-only effect, or another doubt; inactive = no such curve, though single readings can be large or run the other way
#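 P. falciparum expressing integrated firefly luciferase, in erythrocytes at 2% hematocrit, 0.05% parasitemia, incubated with compounds 96 h at 37 C, 5% CO2. Growth inhibition read as loss of luminescence; two-generation exposure targets delayed-death apicoplast inhibitors.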
# CHX counter = Cycloheximide Counterscreen for Small Molecule Inhibitors of Shiga Toxin. cell reporter, cycloheximide protein synthesis inhibition counterscreen. max response, %. 300,000 compounds, 12% hits; in the data active = max response mostly above about 13%, no sharp cut-off; inactive = mostly below about 14%; also: read at 38.3 µM for the half of the compounds with a filed dose
# Shiga toxin inh = A qHTS for Small Molecule Inhibitors of Shiga Toxin; Vero cells, Shiga toxin protein synthesis inhibition reporter; inhibition, % at 38.7 µM; 290,000 compounds, 9.2% hits; AID 2315, 2010; in the data active = inhibition mostly above about 28%, no sharp cut-off; inactive = mostly below about 43%
# SARS PLpro yeast = qHTS of Yeast-based Assay for SARS-CoV PLP | S. cerevisiae expressing SARS-CoV PLpro, growth rescue | Potency, µM (titrated, usually from 32.9 µM), actives largely listed as activators | 330,000 compounds, 0.19% hits | AID 485353, 2010; also: nearly all actives have a fitted effect of over 55% in size
# A number is an active result; 0 = inactive; ? = inconclusive; - = no result shown; [ ] = another dose, or the depositor's remark. Unless noted, calls follow the shape of the full dose curve.
SMILES,Pf growth 48h,NS1 function inh,Pf growth 96h,CHX counter,Shiga toxin inh,SARS PLpro yeast
C/C(Cn1nc([N+](=O)[O-])cc1C)=N\NC(=O)COc1c(Cl)cc(Cl)cc1Cl,0,0,0,0,0,0
CCOC(=O)Cc1c(C)nc2c(-c3ccccc3)cnn2c1C,0,0,0,36.0,0,0
Cc1cc(C(=O)OCC(=O)NCc2cccs2)ccc1[N+](=O)[O-],-,-,-,-,-,0
CCC(Cc1ccccc1)NC(=O)C1CCN(c2nn3c(=O)cc(C)nc3s2)CC1 (centres undefined),0,0,10µM,0,0,0
COc1ccc(-c2noc(CCC(=O)N3CCN(c4ccc(Cl)cc4)CC3)n2)cc1,-,-,-,-,-,0
COc1ccc(/C=N/Nc2cc(C)nc3ccccc23)cc1,0.738µM,0,0,0,0,0
O=C(NCCCC(=O)N1CCCCC1)c1ccc(Cl)cc1,0,0,0,0,0,0
Cc1ccc(NC2CCCN(C(=O)c3ccccn3)C2)cc1C (centres undefined),0,0,13µM,0,0,0
COC(=O)c1ccc(NC(=O)C2CCN(C(=O)Nc3ccccc3)CC2)cc1,?,-,4.7µM,-,-,0
N#CC(=Cc1ccc(O)c(O)c1)C(N)=S,-,0,-,-,-,-
Oc1cc(NCCN2CCOCC2)cc2cccnc12,4.65µM,-,?,-,-,0
Cc1ccc(C23CC4CC(CC(CN)(C4)C2)C3)cc1,10µM,0,?,0,0,0
O=C(NCCc1ccc(Cl)cc1)c1ccc2nccnc2c1,0,0,0,52,67,0
COc1cc(CNc2ccc(N3CCN(C(C)=O)CC3)cc2)ccc1OCc1ccccc1,0,0,0,23.3,51.6,0
CCn1cc(/C=N\NC(=O)c2ccc(Cl)cc2)cn1,0,0,0,0,0,0
CCOC(=O)C1CCCN(C(=O)CSc2nc(C)cc(C)n2)C1 (centres undefined),0,0,0,0,0,0
C#CCn1cnc2c(cnn2-c2ccc(C)c(C)c2)c1=O,0,0,?,35,141,0
O=C(NC(=S)Nc1ncc(Br)cc1Br)c1ccccc1,0,0,0,35,94,0
COc1ccccc1NC(=S)N(Cc1ccccc1)Cc1ccccn1,0,0,?,0,0,0
O=C(Oc1ccccc1F)c1ccc2c(=O)n3c(nc2c1)CCC3,0,-,0,-,-,0
O=C(CNC(=O)c1ccco1)NCC(=O)OCc1ccc(F)cc1,0,0,3.29µM,0,0,0
CCn1cc(/C=C/C(=O)Nc2ccn(Cc3c(F)c(F)c(F)c(F)c3F)n2)cn1,0,0,?,0,0,0
CCOc1cccc2cc(-c3cn4cc(C)ccc4n3)c(=O)oc12,0,0,?,0,36.4,0
Cn1c(=O)c2c(SCc3ccccn3)nc(CC(C)(C)C)nc2n(C)c1=O,11.7µM,0,?,0,0,0
CCCCNC(=O)COC(=O)c1ccc(SC)cc1OC,0,0,0,0,0,0
SMILES,Pf growth 48h,NS1 function inh,Pf growth 96h,CHX counter,Shiga toxin inh,SARS PLpro yeast
CSc1ccccc1NC(=O)CN(C)CC(=O)c1c(C)[nH]c2ccccc12,4.15µM,-,?,-,-,0
Cc1ccc(OCC(O)C(C)NC(C)C)c2c1CCC2 (centres undefined),-,0,-,-,-,-
COc1ccc(N=Cc2c(O)c3ccccc3n2C(C)=O)cc1,?,0,?,14.4,0,0
Cn1nnnc1SCC(=O)Nc1nc2c(F)c(F)c(F)cc2s1,-,-,-,-,-,0
Cc1cc(=O)n2nc(-c3ccc(C(F)(F)F)cc3)sc2n1,0,0,-,33,0,0
O=[N+]([O-])c1ccc(CN2C=NS(=O)(=O)c3ccccc32)cc1,0,-,0,0,0,0
CC(=O)Nc1cccc(NC(=O)CSc2nc(C)c(C)c(C)c2C#N)c1,0,0[9.22 µM],-,11.2,0,0
Cc1cc(=O)n2[nH]c(-c3ccc(C(C)(C)C)cc3)cc2n1,2.94µM,0,4.65µM,0,0,0
COc1ccc(N2CCN(c3ncccn3)CC2)cc1,0,0,-,24,152,0
COc1cc(-c2nc(C(=O)NC3CCCCC3)cc3c2[nH]c2ccccc23)cc(OC)c1OC,6.6µM,?,?,0,0,0
CN1C(=O)C(=O)N(CC(=O)Nc2ccccc2OC(F)F)C1=O,0,-,0,-,-,0
COc1ccc(C)c2sc(=NC(=O)c3ccccc3)n(C)c12,0,0,0,18,69,0
O=C1C(=O)N(c2ccccc2)C(c2ccccc2[N+](=O)[O-])/C1=C(\O)c1ccccc1 (centres undefined),0,0,0,0,0,0
C[C@H](CO)N1C[C@H](C)[C@@H](CN(C)S(=O)(=O)c2ccc(F)cc2)Oc2ccc(NC(=O)C3CCCCC3)cc2C1=O,-,-,-,-,-,0
COCC(CN1CCN(C2=NS(=O)(=O)c3ccccc32)CC1)OC(=O)c1ccccc1 (centres undefined),0,0,0,0,0,0
Cc1onc(-c2ccccc2Cl)c1C(=O)N(Cc1ccccc1)C(C)C,0,0,0,0,0,0
Cc1ccc(CNC(=O)CCn2cc(-c3ccc(C)cc3)nc2-c2ccncc2)cc1,?,0,9.3µM,0,0,0
CCOC(=O)c1sc(NC(=S)NC(=O)C2CC2)cc1C,?,0,?,0,0,0
CCCN1C(=O)c2ccccc2NC1c1ccc(Br)cc1 (centres undefined),?,0,0,0,0,0
CCCN1CCCc2cc(CN)ccc21,1.65µM,0,0,0,0,0
COc1cccc(CNC(=O)CC2C(=O)NCCN2CCCc2ccccc2)c1 (centres undefined),?,0,9.28µM,0,0,0
O=C(CCC1CCCN(C(=O)C2CCCC2)C1)NCc1ccc(F)c(F)c1 (centres undefined),?,0,0,0,0,0
CCn1nc(C(=O)NNS(=O)(=O)c2ccc(C)cc2)c2ccccc2c1=O,-,-,-,-,-,0
O=C(O)CSc1nnc(-c2ccc3c(c2)OCO3)o1,0,0,-,0,0,0
O=C(N/N=C/c1ccccn1)c1cccs1,?,-,?,38,76,0
CC(C)C(NS(=O)(=O)c1cccs1)C(=O)NCc1ccc2c(c1)OCO2 (centres undefined),0,?,0,0,0,0
CC1=CC(C)(C)N(S(=O)(=O)c2ccc(F)cc2)c2ccccc21,?,0,-,0,0,0
O=C(Nc1cccc(C(F)(F)F)c1)c1csc(-c2ccncc2)n1,?,0,?,0,0,0
COC(=O)c1cc2occc2n1Cc1nc(-c2ccc(Cl)cc2)oc1C,0,0,0,0,0,0

# Source: PubChem BioAssay
